A short description of assay [1]: Nuclear factor erythroid 2-related factor 2/antioxidant responsive element (Nrf2/ARE) small molecule agonists: qHTS cell viability counter screen in human keratinocytes (AID 1919968; active means well fitted curve in the direction sought with a large enough effect in the repeat runs; an effect the other way counts as inactive or inconclusive; further: nearly all actives have a fitted effect of over 55% in size; further: potency means the concentration at half of the fitted maximal effect). An outline of the steps: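 Viability counter-screen: KeratinoSens reporter cells, DMSO-delivered compounds, 23 h at 37 C, CellTiter-Fluor fluorescence.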
In general terms: qHTS replaces the single test concentration by a dilution series.

The nature of assay [2]: Nuclear factor erythroid 2-related factor 2/antioxidant responsive element (Nrf2/ARE) small molecule agonists: luciferase reporter gene qHTS assay in human keratinocytes (AID 1919969; further: nearly all actives have a fitted effect of over 35% in size; further: potency means the concentration at half of the fitted maximal effect). (In general: Reporter assays use an easily measured gene product as a stand-in for the process of interest.)
Assay [3] addresses Gonadotropin-releasing hormone receptor (Homo sapiens) (UniProt P30968). Kind of assay: Human gonadotropin-releasing hormone receptor (GnRHR) small molecule agonists, calcium flux assay in GnRHR-HEK293 cells (AID 1920063). Further: nearly all actives have a fitted effect of over 35% in size. An outline of the steps: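 Tox21-format agonist screen using human GnRHR-expressing HEK293 cells and a fluorescent calcium dye; kinetic 3-min fluorescence reading after compound addition, 15-point concentration series run in triplicate.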
Background: Calcium assays in cells follow changes in intracellular calcium, usually with a dye or a luminescent sensor.

Assay [4] deals with KiSS-1 receptor (Homo sapiens) (UniProt Q969F8). Kind of assay: Human kisspeptin (KISS1R) small molecule agonists, calcium flux assay in KISS1R-HEK293 cells (AID 1920064; active means well fitted curve in the direction sought with a large enough effect in the repeat runs; an effect the other way counts as inactive or inconclusive). An outline of the steps: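 Intracellular calcium mobilization in KISS1R-HEK293 cells was recorded by fluorescence (Ex/Em 480/540) for 3 min following compound addition to cells pre-loaded 1 h with calcium dye.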
KiSS-1 receptor (Homo sapiens), sequence (Q969F8 whole entry, looked up): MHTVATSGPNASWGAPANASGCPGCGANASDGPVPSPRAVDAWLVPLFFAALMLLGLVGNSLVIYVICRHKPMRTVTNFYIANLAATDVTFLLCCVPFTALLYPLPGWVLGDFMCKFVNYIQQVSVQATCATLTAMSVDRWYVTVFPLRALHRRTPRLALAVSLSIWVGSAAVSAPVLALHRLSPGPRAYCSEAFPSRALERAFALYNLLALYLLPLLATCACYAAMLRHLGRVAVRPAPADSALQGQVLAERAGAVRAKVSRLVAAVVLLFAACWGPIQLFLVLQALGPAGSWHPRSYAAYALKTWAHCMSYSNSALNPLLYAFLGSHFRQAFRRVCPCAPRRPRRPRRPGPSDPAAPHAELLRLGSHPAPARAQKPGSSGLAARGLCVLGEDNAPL

A short description of assay [5]: G protein-coupled receptor (GPCR) small molecule agonists, calcium flux assay: HEK293 wild type cell line counter screen (AID 1920065). An outline of the steps:
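In this agonist-mode screen, ATP is the positive control and DMSO the vehicle. Cells grow 18 h before a 1 h dye incubation at 37 C; signal is taken at Ex/Em 480/540 over 3 min.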

Assay [6] is described as follows: p53 small molecule agonists, cell-based qHTS assay with human liver microsomes (AID 1963577).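 Further: p53 response element beta-lactamase reporter cells with liver microsomes plus NADPH.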 The essentials:
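With metabolic activation: human liver microsomes (0.5 mg/mL final) plus NADPH (0.5 mg/mL final) added alongside compounds to p53RE-bla cells; 16 h 37 C exposure; beta-lactamase read by LiveBLAzer fluorescence.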

Assay [7] can be described thus: p53 small molecule agonists, cell-based qHTS assay with rat liver microsomes (AID 1963578). An outline of the steps: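 Metabolic activation by rat liver microsomes and NADPH, each 0.5 mg/mL final, added right after compounds to p53RE-bla reporter cells (4,000/well, plated 5 h earlier). 16 h at 37 C, then LiveBLAzer substrate for 2 h at room temperature in the dark; fluorescence read-out.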

Assay [8] can be described thus: p53 small molecule agonists, cell-based qHTS assay with human liver microsomes: qHTS cell viability counter screen (AID 1963579). Further: nearly all actives have a fitted effect of over 45% in size. Further: potency means the concentration at half of the fitted maximal effect. An outline of the steps: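 Metabolic activation used human liver microsomes and NADPH, both 0.5 mg/mL final, over 16 hours at 37 C on p53RE-bla cells (4,000/well). Cytotoxicity measured by CellTiter-Glo luminescence, 30 min at room temperature.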

Assay [9] in a line: p53 small molecule agonists, cell-based qHTS assay with rat liver microsomes: qHTS cell viability counter screen (AID 1963580). Further: nearly all actives have a fitted effect of over 45% in size. Further: potency means the concentration at half of the fitted maximal effect. The essentials:
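p53RE-bla HCT-116 cells (4,000/well) rested 5 h at 37 C, then given Tox21 compounds in DMSO with rat liver microsomes (0.5 mg/mL final) plus NADPH (0.5 mg/mL final) for 16 h at 37 C. Viability read by CellTiter-Glo luminescence after 30 min at room temperature.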

Assay [10] can be described thus: p53 small molecule agonists, cell-based qHTS assay: qHTS cell viability counter screen (AID 1963581). Further: nearly all actives have a fitted effect of over 45% in size. The essentials: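 Compounds are pinned onto HCT-116 p53RE-bla cells and left 16 h at 37 C. Following the reporter FRET read, ATP is quantified by CellTiter-Glo luminescence after 30 min at room temperature.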
Assay [11] can be described thus: p53 small molecule agonists, cell-based qHTS assay (AID 1963582; active means well fitted activation curve with a large enough effect in the signal ratio in the repeat runs, not every such curve was filed as active; the % refers to the signal ratio). An outline of the steps:
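Agonist activity was scored from beta-lactamase FRET fluorescence in p53RE-bla cells treated 16 h at 37 C with compounds in DMSO, substrate incubation being 2 h at room temperature.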

Assay [12] deals with 5-hydroxytryptamine receptor 2A (Homo sapiens) (UniProt P28223). Kind of assay: 5-hydroxytryptamine receptor 2A (HTR2A) small molecule antagonists, cell-based qHTS assay (AID 1963586). Further: nearly all actives have a fitted effect of over 45% in size. An outline of the steps:
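Antagonist-mode intracellular calcium assay: DOI (4 nM) added after 5 min compound pre-incubation at room temperature to dye-loaded HTR2A-CHO cells. Fluorescence followed for 3 min, sampled every second.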

Assay [13] shares this target. Kind of assay: 5-hydroxytryptamine receptor 2A (HTR2A) small molecule agonists, cell-based qHTS assay (AID 1963587). Further: nearly all actives have a fitted effect of over 30% in size. An outline of the steps:
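HTR2A-CHO cells, plated 18 h at 37 C/5% CO2, dye-loaded 1 h at 37 C; compounds in DMSO added by pin tool (agonist mode). Intracellular calcium flux read as kinetic fluorescence on FDSS over 2 min at 1 s intervals.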

Assay [14] deals with Muscarinic acetylcholine receptor M1 (Homo sapiens) (UniProt P11229). The experiment in a line: Cholinergic receptor muscarinic 1 (CHRM1) small molecule antagonists, cell-based qHTS assay (AID 1963588). Further: nearly all actives have a fitted effect of over 40% in size. The essentials:
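CHRM1-CHO calcium-flux assay, antagonist mode. Cells were seeded 18 h, dye-loaded 1 h at 37 C and given compound for 5 min at RT, then acetylcholine was added at 50nM. FDSS fluorescence was read 3 min; 15 concentrations, three runs.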

For assay [15] the target is unchanged. Kind of assay: Cholinergic receptor muscarinic 1 (CHRM1) small molecule agonists, cell-based qHTS assay (AID 1963589). Further: nearly all actives have a fitted effect of over 35% in size. The essentials:
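Stable CHRM1-CHO cells (human receptor) were incubated 18 h, dye-loaded for 1 h at 37 C and exposed to test compounds for agonist activity, with calcium-dependent fluorescence followed kinetically.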

Assay [16] in a line: cAMP Responsive Elements (CRE) small molecule agonists, cell-based qHTS assay (AID 1963590). The essentials: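 FRET-based beta-lactamase readout (LiveBLAzer B/G, 2 h RT) quantified CRE activation in HEK 293T CRE-bla cells after 3 h treatment with DMSO-dissolved compounds.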
Assay [17] can be described thus: cAMP Responsive Elements (CRE) small molecule antagonists, cell-based qHTS assay (AID 1963591; active means well fitted inhibition curve with a large enough effect in the signal ratio in the repeat runs, not every such curve was filed as active; the % refers to the signal ratio). An outline of the steps:
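qHTS in CRE-bla HEK 293T cells: compound in DMSO, then 0.25 uM NKH477 (final), 3 h at 37 °C/5% CO2; beta-lactamase FRET read-out after 2 h substrate incubation.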

Assay [18] concerns the target Beta-2 adrenergic receptor (Homo sapiens) (UniProt P07550). The experiment in a line: Adrenergic beta2 receptor (ADRB2) small molecule antagonists, cell-based qHTS assay (AID 1963592). Further: series mostly up to about 92 µM; nearly all actives have a fitted effect of over 50% in size. An outline of the steps: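 Cells (CHO, stable ADRB2 overexpression) incubated 18-20hr at 37C; compounds added from DMSO; agonist mix (1nM isoproterenol, 100uM IBMX, 25uM Ro-20-1724) added; 0.5hr RT; d2-cAMP and anti-cAMP-cryptate added; 1hr RT; 665/615 nm read.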

In assay [19] the target is D(2) dopamine receptor (Homo sapiens) (UniProt P14416). The experiment in a line: Dopamine D2 receptor (DRD2) small molecule agonists, cell-based qHTS assay (AID 1963594). Further: nearly all actives have a fitted effect of over 35% in size. An outline of the steps:
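HEK293 cells stably expressing DRD2 were cultured 24 h at 37 C, then given Ro20-1724 (0.1 mM final) and compounds for 10 min at room temperature. NKH477 (200nM) was then added for 30 min. cAMP was read by HTRF.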

For assay [20] the target is unchanged. Kind of assay: Dopamine D2 receptor (DRD2) small molecule antagonists, cell-based qHTS assay (AID 1963595; active means well fitted inhibition curve with a large enough effect in the signal ratio in the repeat runs, with a control signal flat; the % refers to the signal ratio). An outline of the steps:
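HTRF cAMP read-out at 665 and 620 nm emission (340 nm excitation). Antagonist mode: compounds were tested against 12 nM quinpirole in DRD2-HEK293 cells, with 200 nM NKH477 raising cAMP and 0.1 mM Ro20-1724 blocking its breakdown.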

“And” between values parts separate entries of the source, which are not always exact repeats. Identical values can stand only once. Inconclusive results are not listed. More than one record can exist for a structure, and the calls need not agree. The source made the active and inactive calls. Unless noted, the call rests on the fitted dose curve.

Beta-2 adrenergic receptor (Homo sapiens), sequence (P07550 whole entry, looked up): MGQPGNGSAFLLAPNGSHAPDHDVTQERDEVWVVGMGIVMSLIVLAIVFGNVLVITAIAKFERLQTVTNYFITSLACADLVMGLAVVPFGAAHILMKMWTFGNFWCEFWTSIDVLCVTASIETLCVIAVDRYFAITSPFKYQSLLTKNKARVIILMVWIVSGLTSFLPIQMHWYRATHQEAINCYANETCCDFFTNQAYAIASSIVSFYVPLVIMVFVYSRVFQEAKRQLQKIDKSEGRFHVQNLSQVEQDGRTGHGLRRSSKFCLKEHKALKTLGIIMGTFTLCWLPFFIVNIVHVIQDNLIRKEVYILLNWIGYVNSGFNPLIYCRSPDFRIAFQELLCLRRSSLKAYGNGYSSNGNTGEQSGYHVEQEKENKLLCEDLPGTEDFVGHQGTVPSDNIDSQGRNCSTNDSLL
Gonadotropin-releasing hormone receptor (Homo sapiens), sequence (P30968 whole entry, looked up): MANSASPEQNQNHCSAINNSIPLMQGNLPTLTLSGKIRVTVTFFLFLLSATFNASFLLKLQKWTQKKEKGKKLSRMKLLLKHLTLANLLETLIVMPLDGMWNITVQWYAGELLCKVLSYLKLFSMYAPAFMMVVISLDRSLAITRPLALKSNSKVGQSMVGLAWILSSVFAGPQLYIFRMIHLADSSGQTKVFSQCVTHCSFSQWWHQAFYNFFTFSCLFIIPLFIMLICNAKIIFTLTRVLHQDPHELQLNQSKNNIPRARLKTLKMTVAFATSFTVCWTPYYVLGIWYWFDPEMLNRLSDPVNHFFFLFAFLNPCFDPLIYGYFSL
5-hydroxytryptamine receptor 2A (Homo sapiens), sequence (P28223 whole entry, looked up): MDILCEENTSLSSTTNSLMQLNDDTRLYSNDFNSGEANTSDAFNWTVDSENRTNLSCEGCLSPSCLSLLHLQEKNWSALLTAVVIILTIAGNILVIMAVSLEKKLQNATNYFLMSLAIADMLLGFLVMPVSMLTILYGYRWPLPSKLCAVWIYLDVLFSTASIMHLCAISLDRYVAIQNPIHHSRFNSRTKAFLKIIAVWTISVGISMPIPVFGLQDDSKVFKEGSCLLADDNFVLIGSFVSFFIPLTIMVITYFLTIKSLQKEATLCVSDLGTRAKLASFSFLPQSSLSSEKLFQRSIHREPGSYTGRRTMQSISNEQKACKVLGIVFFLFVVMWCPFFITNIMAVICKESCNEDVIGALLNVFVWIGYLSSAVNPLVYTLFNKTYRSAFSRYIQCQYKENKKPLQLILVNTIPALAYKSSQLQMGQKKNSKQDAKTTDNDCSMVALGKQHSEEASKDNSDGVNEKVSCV
Muscarinic acetylcholine receptor M1 (Homo sapiens), sequence (P11229 whole entry, looked up): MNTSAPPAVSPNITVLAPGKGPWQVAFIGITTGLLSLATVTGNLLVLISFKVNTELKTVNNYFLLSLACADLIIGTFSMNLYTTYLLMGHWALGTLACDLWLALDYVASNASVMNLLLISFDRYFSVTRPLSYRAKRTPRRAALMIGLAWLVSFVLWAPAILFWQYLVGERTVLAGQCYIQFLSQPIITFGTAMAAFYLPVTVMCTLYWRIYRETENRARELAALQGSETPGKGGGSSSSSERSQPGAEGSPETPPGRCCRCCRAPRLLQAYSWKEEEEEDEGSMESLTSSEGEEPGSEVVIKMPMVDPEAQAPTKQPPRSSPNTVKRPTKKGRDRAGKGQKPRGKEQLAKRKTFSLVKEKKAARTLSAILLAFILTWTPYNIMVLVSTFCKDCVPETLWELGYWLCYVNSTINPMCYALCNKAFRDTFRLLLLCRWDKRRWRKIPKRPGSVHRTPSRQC
D(2) dopamine receptor (Homo sapiens), sequence (P14416 whole entry, looked up): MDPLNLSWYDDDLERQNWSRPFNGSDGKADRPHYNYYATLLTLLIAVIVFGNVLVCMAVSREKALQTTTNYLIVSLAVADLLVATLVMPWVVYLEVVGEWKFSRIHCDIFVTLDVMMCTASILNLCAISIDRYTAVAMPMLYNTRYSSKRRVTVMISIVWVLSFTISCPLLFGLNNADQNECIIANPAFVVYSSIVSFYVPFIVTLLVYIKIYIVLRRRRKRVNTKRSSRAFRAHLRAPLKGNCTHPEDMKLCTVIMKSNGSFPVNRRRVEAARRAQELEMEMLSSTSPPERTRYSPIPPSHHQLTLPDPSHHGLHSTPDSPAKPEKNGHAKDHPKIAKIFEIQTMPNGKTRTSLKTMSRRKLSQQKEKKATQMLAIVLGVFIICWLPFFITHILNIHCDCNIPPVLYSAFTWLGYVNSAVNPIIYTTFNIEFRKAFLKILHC

As for `Cc1cc(C2(c3cc(C)c(O)cc3C)OS(=O)(=O)c3ccccc32)c(C)cc1O`, the Potency in assay [1] is 21.7 µM (active) and 19.3 µM (active). The Potency entry in assay [2], in assay [3], in assay [4], in assay [5], in assay [6] and in [7] was “inactive” each time. For the same compound, the Potency entry in assay [8], in assay [9], in assay [10], in assay [11], in assay [12] and in assay [13] was “inactive” each time. Further, the Potency entry in [14], in assay [15], in assay [16], in assay [17] and in assay [18] was “inactive” each time.
For `CCNc1cccc(C)c1`, the Potency result in [1], in [2], in assay [3], in [4], in assay [5] and in assay [6] was “inactive” in each case. Also, the Potency entry in assay [7], in assay [8], in assay [9], in assay [10], in assay [11] and in assay [12] was “inactive” throughout. In addition, the Potency result in assay [13], in assay [14], in [15], in [16], in assay [17] and in assay [18] was “inactive” in each case. Also, the Potency result in assay [19] and in assay [20] was “inactive” each time.
For `CCOCC(=O)O`, the Potency result in assay [1], in assay [2], in assay [3], in assay [4], in [5] and in [6] was “inactive” each time. In addition, the Potency entry in [7], in assay [8], in assay [9], in assay [10], in assay [11] and in assay [12] was “inactive” each time. In addition, the Potency result in assay [13], in assay [14], in assay [15], in [16], in assay [17] and in assay [18] was “inactive” throughout. For the same compound, the Potency result in assay [19] and in assay [20] was “inactive” in each case.
As to `Brc1cc(Oc2cc(Br)c(Br)c(Br)c2Br)c(Br)c(Br)c1Br`, the Potency entry in [1], in assay [3], in assay [4], in [5], in [6] and in [7] was “inactive” in each case. Moreover, the Potency result in assay [9], in assay [10], in [11], in [12], in [13] and in [14] was “inactive” each time. The Potency result in assay [15], in assay [16], in assay [17], in [18], in [19] and in [20] was “inactive” throughout. Besides, the Potency in assay [2] is 68.9 µM (active) and inactive; in assay [8] it was 20.5 µM (active) and inactive.
In the case of `c1ccc(Oc2ccccc2)cc1`, the Potency entry in assay [1], in [2], in assay [3], in assay [4], in assay [5] and in [6] was “inactive” in each case. The Potency entry in [7], in assay [8], in assay [9], in assay [10], in [11] and in assay [12] was “inactive” each time. For the same compound, the Potency entry in [13], in assay [14], in assay [15], in assay [16], in assay [17] and in assay [18] was “inactive” throughout. Moreover, the Potency result in assay [19] and in [20] was “inactive” in each case.
In the case of `CC(=O)OCCC(C)C`, the Potency entry in assay [1], in assay [2], in assay [3], in assay [4], in [5] and in assay [6] was “inactive” in each case. Moreover, the Potency entry in [7], in [8], in [9], in [10], in assay [11] and in [12] was “inactive” in each case. Also, the Potency result in assay [13], in assay [14], in [15], in [16], in assay [17] and in assay [18] was “inactive” each time. Further, the Potency result in [19] and in [20] was “inactive” each time.
On to `C=C(C)C(=O)O[C@H]1C[C@@H]2CC[C@@]1(C)C2(C)C`, for which the Potency is 1.21 µM (active) and inactive in assay [1]; 963 nM (active) and inactive in [2]; 7.21 µM (active) and inactive in assay [9]. Besides, the Potency entry in assay [3], in [4], in assay [5], in assay [6], in assay [7] and in assay [8] was “inactive” each time. Moreover, the Potency result in assay [10], in assay [11], in assay [12], in assay [13], in assay [14] and in assay [15] was “inactive” throughout. In addition, the Potency entry in assay [16], in [17], in assay [18], in [19] and in assay [20] was “inactive” each time.

(Values after PubChem BioAssay (Tox21).)
